Assay results published in PubChem BioAssay (EPA / NIEHS).
Calls of active or inactive are those of the source. How the source made its calls: active means hit-call score of the fitted dose curve at least 0.9, where 1 is the maximum; inactive means score below 0.9.

Tests used:
[1] = read-out: TIMP metallopeptidase inhibitor 2 (TIMP2), TIMP2 (gene 7077); test: BSK_KF3CT_TIMP2: BioMAP Diversity Plus: KF3CT Assay for TIMP metallopeptidase inhibitor 2 (TIMP2) Biomarker Activity (AID 2283071); details: primary human keratinocytes with fibroblasts; actives raise or lower the signal
In short: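 Measurements come from ELISA detection of TIMP-2 at 24 hours in a dosed human keratinocyte and foreskin fibroblast co-culture. DMSO serves as negative control and baseline.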

[2] = read-out: Transforming growth factor beta 1 (TGFb1), TGFB1 (gene 7040); test: BSK_KF3CT_TGFb1: BioMAP Diversity Plus: KF3CT Assay for Transforming growth factor beta 1 (TGFb1) Biomarker Activity (AID 2283072); details: primary human keratinocytes with fibroblasts; actives raise or lower the signal
In short: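 TGF-b1 ELISA on a 24 h dosed co-culture of human keratinocytes and foreskin fibroblasts; cytotoxicity tracked in parallel cultures by SRB staining.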

[3] = read-out: C-C motif chemokine 2 (Homo sapiens) (UniProt P13500); test: BSK_KF3CT_MCP1: BioMAP Diversity Plus: KF3CT Assay for Monocyte Chemoattractant Protein 1 (MCP1/CCL2) Biomarker Activity (AID 2283073); details: primary human keratinocytes with fibroblasts; actives raise or lower the signal
In short: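 Biomarker MCP-1 is measured by ELISA in primary human keratinocytes co-cultured with foreskin fibroblasts, 24 h after chemical treatment; DMSO serves as the negative control and activity baseline.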

[4] = read-out: Matrix Metallopeptidase 9 (MMP9), MMP9 (gene 4318); test: BSK_KF3CT_MMP9: BioMAP Diversity Plus: KF3CT Assay for Matrix Metallopeptidase 9 (MMP9) Biomarker Activity (AID 2283074); details: primary human keratinocytes with fibroblasts; actives raise or lower the signal;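 on AC50: MMP9 protein level quantified by ELISA in the co-culture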
In short: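 MMP-9 quantified by ELISA after 24 h chemical treatment of primary human skin keratinocyte/fibroblast co-cultures; gain or loss fitted against DMSO, with parallel SRB staining (0.1% SRB, 560 nm) for overt cytotoxicity.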

[5] = read-out: urokinase plasminogen activator (uPA), PLAU (gene 5328); test: BSK_KF3CT_uPA: BioMAP Diversity Plus: KF3CT Assay for urokinase plasminogen activator (uPA) Biomarker Activity (AID 2283075); details: primary human keratinocytes with fibroblasts; actives raise or lower the signal
In short: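 ELISA read-out of uPA 24 h after dosing human skin keratinocytes co-cultured with foreskin fibroblasts. Signal change fitted both ways relative to DMSO; sulforhodamine B on parallel cultures marks overt cytotoxicity.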

CD40, CD40 (gene 958) [6] = test: BSK_LPS_CD40: BioMAP Diversity Plus: LPS Assay for CD40 Biomarker Activity (AID 2283076); details: primary human HUVEC with PBMC; actives raise or lower the signal
In short: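 Using a multiplexed primary human co-culture (umbilical vein endothelium plus PBMC), CD40 was read by ELISA 24 h after dosing, with cytotoxicity tracked by sulforhodamine B staining of parallel cultures and activity fitted bidirectionally versus DMSO.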

[7] = read-out: E-selectin (Homo sapiens) (UniProt P16581); test: BSK_LPS_Eselectin: BioMAP Diversity Plus: LPS Assay for Eselectin Biomarker Activity (AID 2283077); details: primary human HUVEC with PBMC; actives raise or lower the signal
In short: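 Dose chemical onto LPS-driven HUVEC/PBMC co-culture; after 24 h, run ELISA for E-selectin; fit up- and down-going responses relative to DMSO control.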

[8] = read-out: Interleukin-8 (IL8), CXCL8 (gene 3576); test: BSK_LPS_IL8: BioMAP Diversity Plus: LPS Assay for Interleukin-8 (IL8) Biomarker Activity (AID 2283078); details: primary human HUVEC with PBMC; actives raise or lower the signal
In short: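 In this LPS system, chemical-treated human umbilical vein endothelium/PBMC co-cultures were harvested at 24 h for IL-8 ELISA.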

[9] = BSK_LPS_SRB: Viability Assessment in the BioMAP Diversity Plus: LPS Assay (AID 2283079); details: primary human HUVEC with PBMC;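 further: total protein by sulforhodamine B absorbance as a cytotoxicity measure; measured one day after compound addition; fitted in both directions against DMSO so loss or gain of signal counts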
In short: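 Cytotoxicity endpoint in human endothelial–PBMC co-culture: 24 h exposure, then SRB (0.1%) staining, 560 nm read.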

[10] = read-out: Interleukin-1 alpha (IL1a), IL1A (gene 3552); test: BSK_LPS_IL1a: BioMAP Diversity Plus: LPS Assay for Interleukin-1 alpha (IL1a) Biomarker Activity (AID 2283080); details: primary human HUVEC with PBMC; actives raise or lower the signal
In short: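 Primary human HUVEC and PBMC co-culture stimulated with LPS is dosed and harvested at 24 h. Both increases and decreases in ELISA-measured IL-1a are scored relative to DMSO.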

[11] = read-out: Monocyte Chemoattractant Protein-1 (MCP1), CCL2 (gene 6347); test: BSK_LPS_MCP1: BioMAP Diversity Plus: LPS Assay for Monocyte Chemoattractant Protein-1 (MCP1) Biomarker Activity (AID 2283081); details: primary human HUVEC with PBMC; actives raise or lower the signal;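 on AC50: secreted MCP-1 protein quantified by ELISA in culture supernatant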
In short: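 Values derive from bidirectional fitting against DMSO of ELISA-measured MCP-1 in a human primary endothelial and mononuclear cell co-culture, 24 h after chemical addition under LPS activation.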

[12] = BSK_LPS_PGE2: BioMAP Diversity Plus: LPS Assay for Prostaglandin E2 (PGE2) Biomarker Activity (AID 2283082); details: primary human HUVEC with PBMC; actives raise or lower the signal;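 on AC50: secreted prostaglandin E2 measured by ELISA in LPS-stimulated co-culture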
In short: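 Primary human endothelial cells and blood mononuclear cells, co-cultured with LPS, receive test chemical; PGE2 ELISA follows at 24 h, with SRB-stained parallel cultures flagging cytotoxicity.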

[13] = read-out: Macrophage colony-stimulating factor (MCSF), CSF1 (gene 1435); test: BSK_LPS_MCSF: BioMAP Diversity Plus: LPS Assay for Macrophage colony-stimulating factor (MCSF) Biomarker Activity (AID 2283083); details: primary human HUVEC with PBMC; actives raise or lower the signal
In short: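 Bidirectional fit versus DMSO of ELISA-measured M-CSF in co-cultured human umbilical vein endothelial cells and PBMC, sampled 24 h after dosing.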

[14] = read-out: Tissue Factor, F3 (gene 2152); test: BSK_LPS_TissueFactor: BioMAP Diversity Plus: LPS Assay for Tissue Factor Biomarker Activity (AID 2283084); details: primary human HUVEC with PBMC; actives raise or lower the signal
In short: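 Read-out: CD142 ELISA, 24 h. System: LPS-driven human endothelial/PBMC co-culture. Analysis: up- or down-signal fitted against DMSO.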

[15] = read-out: Tumor necrosis factor (Homo sapiens) (UniProt P01375); test: BSK_LPS_TNFa: BioMAP Diversity Plus: LPS Assay for Tumour Necrosis Factor alpha (TNFa) Biomarker Activity (AID 2283085); details: primary human HUVEC with PBMC; actives raise or lower the signal;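 on AC50: TNFa protein level quantified by ELISA in the co-culture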
In short: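 ELISA-based TNFa endpoint in a human endothelial–PBMC co-culture sampled 24 h post-exposure. Curves were fitted in both directions using DMSO as baseline of activity.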

[16] = read-out: Vascular cell adhesion molecule 1 (VCAM1), VCAM1 (gene 7412); test: BSK_LPS_VCAM1: BioMAP Diversity Plus: LPS Assay for Vascular cell adhesion molecule 1 (VCAM1) Biomarker Activity (AID 2283086); details: primary human HUVEC with PBMC; actives raise or lower the signal
In short: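 Measured by ELISA: VCAM-1 in LPS-activated HUVEC/PBMC co-cultures 24 h after treatment. Values reflect bidirectional fitting with DMSO as baseline.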

CD40, CD40 (gene 958) [17] = test: BSK_SAg_CD40: BioMAP Diversity Plus: SAg Assay for CD40 Biomarker Activity (AID 2283088); details: primary human HUVEC with PBMC; actives raise or lower the signal
In short: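 Endpoint derived by fitting increases or decreases versus DMSO controls. CD40 is detected by fluorescence ELISA in a human vascular co-culture of endothelium and PBMC at 24 h.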

CD69, CD69 (gene 969) = test: BSK_SAg_CD69: BioMAP Diversity Plus: SAg Assay for CD69 Biomarker Activity (AID 2283089); details: primary human HUVEC with PBMC; actives raise or lower the signal;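 on AC50: cell surface CD69 protein quantified by ELISA with fluorescence detection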
In short: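 Endothelial/PBMC co-culture; chemical added; 24 h incubation; CD69 ELISA with fluorescence detection; bidirectional fit vs DMSO.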

[18] = read-out: Monocyte Chemoattractant Protein-1 (MCP1), CCL2 (gene 6347); test: BSK_SAg_MCP1: BioMAP Diversity Plus: SAg Assay for Monocyte Chemoattractant Protein-1 (MCP1) Biomarker Activity (AID 2283090); details: primary human HUVEC with PBMC; actives raise or lower the signal
In short: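 Values derive from bidirectional fitting of ELISA-measured MCP1 against DMSO controls. Readings were taken 24 h after dosing human vascular endothelial cells co-cultured with peripheral blood mononuclear cells under superantigen stimulation.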

CD38, CD38 (gene 952) = test: BSK_SAg_CD38: BioMAP Diversity Plus: SAg Assay for CD38 Biomarker Activity (AID 2283087); details: primary human HUVEC with PBMC; actives raise or lower the signal
In short: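 Measures CD38 on a human endothelial/PBMC co-culture driven by SEB and TSST-1, 24 h after compound exposure, using ELISA with fluorescence detection; DMSO defines baseline for bidirectional curve fitting.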

Measured: AC50

Tumor necrosis factor (Homo sapiens), sequence (P01375 whole entry, looked up): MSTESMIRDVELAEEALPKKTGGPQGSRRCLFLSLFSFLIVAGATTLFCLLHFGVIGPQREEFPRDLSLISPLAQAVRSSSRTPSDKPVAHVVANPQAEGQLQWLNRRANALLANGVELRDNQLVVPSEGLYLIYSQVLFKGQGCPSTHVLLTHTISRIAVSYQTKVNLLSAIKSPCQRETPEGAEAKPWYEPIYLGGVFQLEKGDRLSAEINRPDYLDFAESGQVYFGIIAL
E-selectin (Homo sapiens), sequence (P16581 whole entry, looked up): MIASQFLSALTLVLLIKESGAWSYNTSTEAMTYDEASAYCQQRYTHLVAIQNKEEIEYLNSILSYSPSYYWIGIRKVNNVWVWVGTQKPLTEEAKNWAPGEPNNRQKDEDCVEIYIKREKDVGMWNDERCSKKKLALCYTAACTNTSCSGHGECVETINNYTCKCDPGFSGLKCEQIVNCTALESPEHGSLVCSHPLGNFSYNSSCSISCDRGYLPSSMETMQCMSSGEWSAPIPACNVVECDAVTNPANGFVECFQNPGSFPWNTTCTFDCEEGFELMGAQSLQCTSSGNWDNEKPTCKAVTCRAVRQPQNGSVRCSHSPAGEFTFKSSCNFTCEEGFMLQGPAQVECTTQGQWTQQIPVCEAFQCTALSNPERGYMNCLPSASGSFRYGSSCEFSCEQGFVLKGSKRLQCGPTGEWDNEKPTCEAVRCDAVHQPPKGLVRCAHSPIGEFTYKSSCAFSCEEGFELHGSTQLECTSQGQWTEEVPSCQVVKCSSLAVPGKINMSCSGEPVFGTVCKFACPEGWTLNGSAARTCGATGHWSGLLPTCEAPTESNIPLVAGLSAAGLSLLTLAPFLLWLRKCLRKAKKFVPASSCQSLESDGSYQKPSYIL

CNc1cnn(-c2cccc(C(F)(F)F)c2)c(=O)c1Cl
active: CD40, CD40 (gene 958) [17] 11.7 µM | CD69, CD69 (gene 969) 29.1 µM
not listed: CD38, CD38 (gene 952)
inactive: all other assays above

CNC(=O)ON=C(SC)C(=O)N(C)C
active: [16] 10.2 µM
not listed: CD40, CD40 (gene 958) [6] | CD38, CD38 (gene 952)
inactive: all other assays above

CON=C(C(=O)OC)c1ccccc1CON=C(C)c1cccc(C(F)(F)F)c1
active: [3] 6.61 µM | [4] 3.97 µM | [7] 0.25 µM | [8] 3.35 µM | [9] 6.96 µM | [11] 2.93 µM | [12] 1.14 µM | [13] 5.49 µM | [15] 5.02 µM | CD38, CD38 (gene 952) 5.63 µM | CD40, CD40 (gene 958) [17] 5.02 µM | [18] 4.09 µM
inactive: [1] | [2] | [5] | [10] | [14] | [16]

CC(C)N(C(=O)SCC(Cl)=C(Cl)Cl)C(C)C
inactive: [2]
active: [1] 36.4 µM | [3] 30.5 µM | [4] 36.6 µM | [5] 32.6 µM | CD40, CD40 (gene 958) [6] 29.9 µM | [7] 31.6 µM | [8] 29.5 µM | [9] 29.1 µM | [10] 26.4 µM | [11] 31.7 µM | [12] 34.7 µM | [13] 29.5 µM | [14] 30.1 µM | [15] 32.3 µM | [16] 29.8 µM | CD38, CD38 (gene 952) 31.3 µM | CD40, CD40 (gene 958) [17] 30.9 µM | [18] 31.3 µM

CCCCOC(=O)[C@@H](C)Oc1ccc(Oc2ccc(C#N)cc2F)cc1
not listed: CD40, CD40 (gene 958) [6] | CD38, CD38 (gene 952)
inactive: all other assays above

COP(=O)(OC)C(O)C(Cl)(Cl)Cl (stereo unspecified)
not listed: CD40, CD40 (gene 958) [6] | [8] | [12] | CD69, CD69 (gene 969) | CD38, CD38 (gene 952)
inactive: all other assays above

CC[C@H](C)[C@H]1O[C@]2(C=C[C@@H]1C)C[C@@H]1C[C@@H](C/C=C(\C)[C@@H](O[C@H]3C[C@H](OC)[C@@H](O[C@H]4C[C@H](OC)[C@@H](NC)[C@H](C)O4)[C@H](C)O3)[C@@H](C)/C=C/C=C3\CO[C@@H]4[C@H](O)C(C)=C[C@@H](C(=O)O1)[C@]34O)O2
active: [2] 10.8 µM | [3] 7.96 µM | [4] 6.21 µM | [5] 9.27 µM | CD40, CD40 (gene 958) [6] 1.86 µM | [7] 5.98 µM | [8] 5.57 µM | [9] 5.52 µM | [10] 3.68 µM | [11] 5.49 µM | [13] 4.33 µM | [14] 9.74 µM | [15] 4.56 µM | [16] 7.42 µM | CD38, CD38 (gene 952) 3.25 µM | CD40, CD40 (gene 958) [17] 3.34 µM | CD69, CD69 (gene 969) 4.17 µM | [18] 3.38 µM
inactive: [12]

CCCCSP(=O)(SCCCC)SCCCC
active: CD40, CD40 (gene 958) [6] 31.8 µM | [7] 32.6 µM | [8] 27.1 µM | [9] 16 µM | [11] 20 µM | [12] 29.7 µM | [15] 32.5 µM | [16] 31.1 µM | CD38, CD38 (gene 952) 20 µM | [18] 20 µM
inactive: [2] | [3] | [4] | [5] | [10] | [13] | [14] | CD40, CD40 (gene 958) [17]

FC(F)C(F)(F)OCC(Cn1cncn1)c1ccc(Cl)cc1Cl (stereo unspecified)
active: CD40, CD40 (gene 958) [6] 17.1 µM | [9] 20 µM | [12] 2.52 µM | [13] 30.7 µM | [16] 32.8 µM | CD38, CD38 (gene 952) 20 µM | CD69, CD69 (gene 969) 30 µM
not listed: CD40, CD40 (gene 958) [17]
inactive: all other assays above

CCNc1nc(Cl)nc(NC(C)(C)C#N)n1
active: [15] 3.97 µM
not listed: CD69, CD69 (gene 969) | CD38, CD38 (gene 952)
inactive: all other assays above

CNC(=O)Oc1cccc2c1OC(C)(C)O2
active: CD40, CD40 (gene 958) [6] 13.6 µM | [7] 20 µM | [8] 25.2 µM | [13] 20 µM | [15] 32.9 µM | [16] 20 µM | CD38, CD38 (gene 952) 35.1 µM
not listed: CD69, CD69 (gene 969)
inactive: all other assays above

CCOP(=S)(OCC)Oc1ccc([N+](=O)[O-])cc1
active: [12] 20 µM | [13] 20 µM | [16] 20 µM
not listed: CD40, CD40 (gene 958) [6] | [11] | CD69, CD69 (gene 969) | CD38, CD38 (gene 952)
inactive: all other assays above
